Source: PubChem BioAssay (EPA / NIEHS)
Activity calls are given as the source filed them. Rule for the calls: active = hit-call score of the fitted dose curve at least 0.9, where 1 is the maximum; inactive = score below 0.9.

Columns and labels:
Details in all cases: mRNA level, 48 h; actives raise or lower the signal
[1] = read-out: ABC Transporter (ABCB11), ABCB11 (gene 8647); experiment: LTEA_HepaRG_ABCB11: Life Technologies and Expression Analysis (LTEA) Assay for ABC Transporter (ABCB11) using HepaRG (AID 2283463)
Outline: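 Differentiated human HepaRG cells in serum-free induction medium, dosed in duplicate for 48 h. Eight-point half-log series from 100 uM in 0.5% DMSO; ABCB11 mRNA by qRT-PCR, normalized to ACTB, GAPDH, POLR2A, fitted bidirectionally versus DMSO.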

[2] = read-out: ABC Transporter (ABCC2), ABCC2 (gene 1244); experiment: LTEA_HepaRG_ABCC2: Life Technologies and Expression Analysis (LTEA) Assay for ABC Transporter (ABCC2) using HepaRG (AID 2283464)
Outline: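 HepaRG, 48 h post-plating; serum-free induction medium; cpd 8-pt, 100 uM top, half-log, 0.5% DMSO, duplicate, 48 h. Readout: ABCC2 mRNA by qRT-PCR, norm. ACTB/GAPDH/POLR2A. Bidirectional fit vs DMSO baseline.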

[3] = read-out: Broad substrate specificity ATP-binding cassette transporter ABCG2 (Homo sapiens) (UniProt Q9UNQ0); experiment: LTEA_HepaRG_ABCG2: Life Technologies and Expression Analysis (LTEA) Assay for ABC Transporter (ABCG2) using HepaRG (AID 2283465)
Outline: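 Differentiated HepaRG cells were exposed for 48 h in serum-free induction medium to 8 half-log concentrations, top 100 uM, in 0.5% DMSO. ABCG2 mRNA was measured by qRT-PCR, normalized to ACTB, GAPDH and POLR2A, with bidirectional fitting versus DMSO.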

[4] = read-out: ATP-citrate lyase (ACLY), ACLY (gene 47); experiment: LTEA_HepaRG_ACLY: Life Technologies and Expression Analysis (LTEA) Assay for ATP-citrate lyase (ACLY) using HepaRG (AID 2283466)
Outline: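 Differentiated HepaRG cells exposed 48 h in serum-free induction medium to eight half-log concentrations up to 100 uM in 0.5% DMSO, duplicates. Transcript measured by Fluidigm TaqMan qRT-PCR, normalized to ACTB, GAPDH, POLR2A; bidirectional fit versus DMSO.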

[5] = read-out: Peroxisomal acyl-coenzyme A oxidase 1 (ACOX1) gene, ACOX1 (gene 51); experiment: LTEA_HepaRG_ACOX1: Life Technologies and Expression Analysis (LTEA) Assay for Peroxisomal acyl-coenzyme A oxidase 1 (ACOX1) gene using HepaRG (AID 2283467)
Outline: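 HepaRG cells, plated 48 h then switched to serum-free induction medium, were exposed in duplicate for 48 h to 8-point half-log concentrations up to 100 uM in 0.5% DMSO. ACOX1 mRNA was measured by qRT-PCR, normalized to ACTB/GAPDH/POLR2A, and fitted bidirectionally versus DMSO.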

[6] = read-out: Alkaline Phosphatase, Placental (ALPP) gene, ALPP (gene 250); experiment: LTEA_HepaRG_ALPP: Life Technologies and Expression Analysis (LTEA) Assay for Alkaline Phosphatase, Placental (ALPP) gene using HepaRG (AID 2283468)
Outline: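 HepaRG, 48 h plating then 48 h dosing, serum-free induction medium, 0.5% DMSO. 8 conc, half-log, max 100 uM, duplicates. Endpoint: ALPP transcript by qRT-PCR, housekeeping-normalized; gain or loss fitted vs DMSO.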

[7] = read-out: Bcl-2 (BAD) gene, BAD (gene 572); experiment: LTEA_HepaRG_BAD: Life Technologies and Expression Analysis (LTEA) Assay for Bcl-2 (BAD) gene using HepaRG (AID 2283469)
Outline: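 Differentiated HepaRG cells were exposed in duplicate in 0.5% DMSO for 48 h to eight-point half-log concentrations up to 100 uM. BAD mRNA was measured by Fluidigm TaqMan qRT-PCR, normalized to ACTB, GAPDH and POLR2A, and fitted bidirectionally against DMSO.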

[8] = read-out: adenosine kinase (ADK) gene, ADK (gene 132); experiment: LTEA_HepaRG_ADK: Life Technologies and Expression Analysis (LTEA) Assay for adenosine kinase (ADK) gene using HepaRG (AID 2283471)
Outline: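 ADK expression quantified by qRT-PCR, normalised to three housekeeping genes, after 48 h exposure of HepaRG cells to eight concentrations (top 100 uM, half-log steps, duplicate, 0.5% DMSO). Up- or down-regulation fitted relative to vehicle.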

[9] = read-out: Alpha-fetoprotein (AFP) gene, AFP (gene 174); experiment: LTEA_HepaRG_AFP: Life Technologies and Expression Analysis (LTEA) Assay for Alpha-fetoprotein (AFP) gene using HepaRG (AID 2283472)
Outline: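 After a 48 h plating period, cells are moved to serum-free induction medium and dosed in duplicate (100 uM maximum, half-log dilutions, 0.5% DMSO) for another 48 h. Total RNA goes to TaqMan qRT-PCR; AFP signal is housekeeping-normalized.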

BCL2L11 (gene 10018) = experiment: LTEA_HepaRG_BCL2L11: Life Technologies and Expression Analysis (LTEA) Assay for Bcl-2 (BCL2L11) gene using HepaRG (AID 2283473)
Outline: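 Read-out is BCL2L11 transcript level by qRT-PCR, normalized to three housekeeping genes and fitted bidirectionally against 0.5% DMSO vehicle. HepaRG cells received chemicals for 48 h in serum-free induction medium, 100 uM down in half-log dilutions.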

[10] = read-out: Apolipoprotein A-V (APOA5) gene, APOA5 (gene 116519); experiment: LTEA_HepaRG_APOA5: Life Technologies and Expression Analysis (LTEA) Assay for Apolipoprotein A-V (APOA5) gene using HepaRG (AID 2283474)
Outline: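 Readout is APOA5 transcript level by qRT-PCR on Fluidigm dynamic arrays, normalized to three housekeeping genes. HepaRG cultures received chemicals for 48 h at up to 100 uM (half-log steps, 0.5% DMSO), with gain or loss scored relative to DMSO.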

[11] = read-out: Bcl-2 (BID) gene, BID (gene 637); experiment: LTEA_HepaRG_BID: Life Technologies and Expression Analysis (LTEA) Assay for Bcl-2 (BID) gene using HepaRG (AID 2283476)
Outline: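 Gain or loss of BID expression is fitted relative to 0.5% DMSO vehicle. Human HepaRG liver cells received a 48 h chemical exposure over an eight-point concentration range.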

Caspase-3 (Homo sapiens) = Caspase-3 (Homo sapiens) (UniProt P42574); experiment: LTEA_HepaRG_CASP3: Life Technologies and Expression Analysis (LTEA) Assay for cysteine-aspartic acid protease (CASP3) using HepaRG (AID 2283477)
Outline: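 Read-out is CASP3 mRNA level by TaqMan qRT-PCR in human HepaRG cells after 48 h chemical exposure. Eight half-log concentrations topping at 100 uM were tested in 0.5% DMSO; gain or loss was fitted relative to DMSO.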

[12] = read-out: Cytochrome P450 (CYP24A1), CYP24A1 (gene 1591); experiment: LTEA_HepaRG_CYP24A1: Life Technologies and Expression Analysis (LTEA) Assay for Cytochrome P450 (CYP24A1) using HepaRG (AID 2283478)
Outline: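 HepaRG, 48 h chemical exposure, 8-pt half-log CRC from 100 uM, 0.5% DMSO vehicle, duplicates. Endpoint: CYP24A1 mRNA by Fluidigm TaqMan qRT-PCR, normalized ACTB/GAPDH/POLR2A; gain/loss fit vs DMSO.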

[13] = read-out: Cytochrome P450 (CYP1A2), CYP1A2 (gene 1544); experiment: LTEA_HepaRG_CYP1A2: Life Technologies and Expression Analysis (LTEA) Assay for Cytochrome P450 (CYP1A2) using HepaRG (AID 2283479)
Outline: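 CYP1A2 transcript induction or loss, quantified by Fluidigm qRT-PCR against three housekeeping genes, was fitted bidirectionally against 0.5% DMSO controls. Human HepaRG cells received eight half-log concentrations from 100 uM over 48 h.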

[14] = read-out: cysteine-aspartic acid protease (CASP8), CASP8 (gene 841); experiment: LTEA_HepaRG_CASP8: Life Technologies and Expression Analysis (LTEA) Assay for cysteine-aspartic acid protease (CASP8) using HepaRG (AID 2283480)
Outline: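 Differentiated HepaRG cells in serum-free induction medium, 48 h exposure, eight-point half-log series from 100 uM in 0.5% DMSO, duplicates. CASP8 mRNA by qRT-PCR, normalized to ACTB, GAPDH, POLR2A; bidirectional fit versus DMSO.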

[15] = read-out: Cytochrome P450 (CYP2B6), CYP2B6 (gene 1555); experiment: LTEA_HepaRG_CYP2B6: Life Technologies and Expression Analysis (LTEA) Assay for Cytochrome P450 (CYP2B6) using HepaRG (AID 2283481)
Outline: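 HepaRG cells plated 48 h, switched to serum-free induction medium, then dosed 48 h (8 points, half-log from 100 uM, 0.5% DMSO). RNA isolated; CYP2B6 expression measured by qRT-PCR; gain or loss fitted relative to DMSO.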

[16] = read-out: Cytochrome P450 2C19 (Homo sapiens) (UniProt P33261); experiment: LTEA_HepaRG_CYP2C19: Life Technologies and Expression Analysis (LTEA) Assay for CYP2C19 using HepaRG (AID 2283482)
Outline: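 Transcript levels of CYP2C19 were quantified by qRT-PCR after HepaRG cells were treated for 48 hours with test chemicals up to 100 uM (eight half-log concentrations, 0.5% DMSO vehicle). Gain or loss of signal was fitted relative to DMSO.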

[17] = read-out: Apoptosis regulator Bcl-2 (Homo sapiens) (UniProt P10415); experiment: LTEA_HepaRG_BCL2: Life Technologies and Expression Analysis (LTEA) Assay for Bcl-2 gene using HepaRG (AID 2283475)
Outline: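 Expression change of BCL2 mRNA in HepaRG after 48 h dosing, quantified by TaqMan qRT-PCR against three endogenous controls. Concentration-response used eight points up to 100 uM, vehicle 0.5% DMSO.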

[18] = read-out: Bcl-2 (BAX) gene, BAX (gene 581); experiment: LTEA_HepaRG_BAX: Life Technologies and Expression Analysis (LTEA) Assay for Bcl-2 (BAX) gene using HepaRG (AID 2283470)
Outline: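 Concentration-response endpoint fitted in both directions relative to 0.5% DMSO vehicle. Human HepaRG cultures receive test chemicals for 48 h at up to 100 uM; BAX mRNA is quantified by qRT-PCR against housekeeping genes.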

Measured: AC50

Chain of Cytochrome P450 2C19 (Homo sapiens) (P33261 whole entry, looked up): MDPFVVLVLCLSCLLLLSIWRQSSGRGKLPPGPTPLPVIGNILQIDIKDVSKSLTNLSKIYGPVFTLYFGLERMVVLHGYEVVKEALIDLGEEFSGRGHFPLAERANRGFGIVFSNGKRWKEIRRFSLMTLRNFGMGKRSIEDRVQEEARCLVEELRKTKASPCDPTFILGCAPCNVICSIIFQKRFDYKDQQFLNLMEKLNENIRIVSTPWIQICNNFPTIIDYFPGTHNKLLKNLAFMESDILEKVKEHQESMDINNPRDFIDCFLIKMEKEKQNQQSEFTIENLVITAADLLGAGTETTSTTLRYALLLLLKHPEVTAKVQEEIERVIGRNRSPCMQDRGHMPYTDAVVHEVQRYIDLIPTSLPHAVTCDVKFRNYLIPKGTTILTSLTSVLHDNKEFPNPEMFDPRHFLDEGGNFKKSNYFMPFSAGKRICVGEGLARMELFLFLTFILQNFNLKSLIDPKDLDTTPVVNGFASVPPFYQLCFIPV
Chain of Broad substrate specificity ATP-binding cassette transporter ABCG2 (Homo sapiens) (Q9UNQ0 whole entry, looked up): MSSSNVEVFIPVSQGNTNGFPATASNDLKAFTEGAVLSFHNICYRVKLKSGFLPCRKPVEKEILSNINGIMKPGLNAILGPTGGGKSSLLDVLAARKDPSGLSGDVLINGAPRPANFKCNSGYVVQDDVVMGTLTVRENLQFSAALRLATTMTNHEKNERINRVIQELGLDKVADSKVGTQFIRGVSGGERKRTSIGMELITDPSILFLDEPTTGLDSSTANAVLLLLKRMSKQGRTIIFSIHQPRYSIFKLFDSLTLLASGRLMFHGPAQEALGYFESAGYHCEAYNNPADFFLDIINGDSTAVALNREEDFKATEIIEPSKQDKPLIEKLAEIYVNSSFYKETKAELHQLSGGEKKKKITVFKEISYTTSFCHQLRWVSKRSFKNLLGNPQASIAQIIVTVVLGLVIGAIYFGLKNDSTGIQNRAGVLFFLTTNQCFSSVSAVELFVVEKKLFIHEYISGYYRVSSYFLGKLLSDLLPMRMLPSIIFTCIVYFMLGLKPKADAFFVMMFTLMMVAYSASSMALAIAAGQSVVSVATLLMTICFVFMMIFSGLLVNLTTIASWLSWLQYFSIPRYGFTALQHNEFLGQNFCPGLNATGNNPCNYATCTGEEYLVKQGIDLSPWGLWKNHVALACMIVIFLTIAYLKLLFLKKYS
Chain of Caspase-3 (Homo sapiens) (P42574 whole entry, looked up): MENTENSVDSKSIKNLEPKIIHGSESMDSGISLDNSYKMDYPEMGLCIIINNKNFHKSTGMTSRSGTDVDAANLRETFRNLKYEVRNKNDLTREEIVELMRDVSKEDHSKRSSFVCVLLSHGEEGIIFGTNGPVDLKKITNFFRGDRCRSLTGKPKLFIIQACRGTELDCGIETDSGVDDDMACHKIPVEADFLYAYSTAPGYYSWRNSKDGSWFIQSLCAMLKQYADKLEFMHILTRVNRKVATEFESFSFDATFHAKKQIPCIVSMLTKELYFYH
Chain of Apoptosis regulator Bcl-2 (Homo sapiens) (P10415 whole entry, looked up): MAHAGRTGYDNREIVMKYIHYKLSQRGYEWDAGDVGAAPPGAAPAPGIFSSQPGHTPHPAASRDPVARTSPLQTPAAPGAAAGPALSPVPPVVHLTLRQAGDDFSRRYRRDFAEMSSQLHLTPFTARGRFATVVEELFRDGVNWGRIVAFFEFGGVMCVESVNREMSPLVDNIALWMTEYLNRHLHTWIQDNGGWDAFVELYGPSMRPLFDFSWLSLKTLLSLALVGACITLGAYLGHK

CC(O)CN(CCN(CC(C)O)CC(C)O)CC(C)O (stereo not given)
active: [7] 12.2 µM | [13] 50 µM
not listed: [17] | [18]
inactive: all other assays above

COCCOc1cc2cc(C(=O)NC3CCN(C(C)C)CC3)n(CC(=O)Nc3ccc(Cl)cn3)c2cn1
active: [1] 59.5 µM | [2] 37.2 µM | [5] 39.4 µM | [9] 65 µM | BCL2L11 (gene 10018) 15.2 µM | [10] 45 µM | [13] 2.12 µM | [15] 70.6 µM | [16] 66.8 µM
inactive: [3] | [4] | [6] | [7] | [8] | [11] | Caspase-3 (Homo sapiens) | [12] | [14]

COc1cccc(-c2ccc(/C=C\CN3CCCCCC3)cc2Cl)c1
active: [1] 69.3 µM | [2] 75.4 µM | [3] 37.8 µM | [5] 45.2 µM | [6] 45.2 µM | [10] 71.7 µM | [17] 67.4 µM | [13] 69.9 µM | [15] 77.3 µM | [16] 74.9 µM
inactive: [4] | [7] | [8] | [9] | BCL2L11 (gene 10018) | [11] | Caspase-3 (Homo sapiens) | [12] | [14]

CC(C)CCCCCCOC(=O)c1ccc(C(=O)OCCCCCCC(C)C)c(C(=O)OCCCCCCC(C)C)c1
active: [13] 14.4 µM
not listed: [7] | [18]
inactive: all other assays above

CNS(=O)(=O)c1cc(C(=O)N2CCC(CCN3C4CCC3CC(n3c(C)nc5ccccc53)C4)(c3cccc(F)c3)CC2)c(Cl)cc1F (stereo not given)
inactive: [2] | [7] | [18] | [8] | BCL2L11 (gene 10018) | [11] | Caspase-3 (Homo sapiens) | [12] | [14]
active: [1] 24.5 µM | [3] 17.1 µM | [4] 30.9 µM | [5] 13.3 µM | [9] 24.6 µM | [10] 30.5 µM | [17] 27.4 µM | [13] 27.2 µM | [15] 21.7 µM | [16] 50 µM

NC(=O)NO
not listed: [6] | [12] | [13] | [15] | [16]
inactive: all other assays above

C[C@](N)(Cc1ccc(O)c(O)c1)C(=O)O
not listed: [17] | [18]
inactive: all other assays above
